Reference: PubChem BioAssay
Active and inactive are the calls of the source. Unless noted, how the calls were made is not given here.

How the values were obtained:
[1] = system: XIP peptide (Xip251-270) binding; assay: XIP fragment 251-270 binding compounds – biochemical, small-molecule microarray, fluorescence 635/667 nm, 0.1 µg/mL protein, primary screen (AID 1182); settings: fluorescent protein binding, 635 nm, higher = more signal, called active from +8 up or from −8 down
[2] = system: XIP peptide (Xip251-270); assay: compounds binding XIP fragment 251-270 – biochemical, small-molecule microarray, fluorescence 635/667 nm, 0.5 µg/mL protein, primary screen (AID 1183); settings: fluorescence 635 nm, higher = more signal
[3] = blood-stage malaria parasite viability loss – strain 3D7, DAPI fluorescence, 100 nL, primary screen (AID 1184);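 further: parasites grown inside human red blood cells in medium with human serum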; settings: P. falciparum 3D7 growth, 3 d, higher = more signal
[4] = biological target: Homeobox protein Hox-A13 (Mus musculus) (UniProt Q62424); assay: disruptors of Hoxa13 oligonucleotide interaction – biochemical, fluorescence polarization, labeled oligonucleotide, primary screen (AID 1185); settings: Hoxa13:DNA binding, 15 min, higher = more signal, called active from +8 up or from −8 down
[5] = blockers of DNA damage checkpoint Chk1 activation – imaging, HeLa, hydroxyurea, phospho-Chk1 antibody, percent positive cells, primary screen (AID 1186); settings: hydroxyurea-induced phospho-Chk1 immunofluorescence imaging, higher = more signal
[6] = blockers of DNA damage checkpoint Chk1 activation – imaging, HeLa, hydroxyurea, phospho-Chk1 nuclear intensity, primary screen (AID 1187); settings: hydroxyurea-induced phospho-Chk1 immunofluorescence imaging, higher = more signal

Homeobox protein Hox-A13 (Mus musculus), sequence (Q62424 whole entry, looked up): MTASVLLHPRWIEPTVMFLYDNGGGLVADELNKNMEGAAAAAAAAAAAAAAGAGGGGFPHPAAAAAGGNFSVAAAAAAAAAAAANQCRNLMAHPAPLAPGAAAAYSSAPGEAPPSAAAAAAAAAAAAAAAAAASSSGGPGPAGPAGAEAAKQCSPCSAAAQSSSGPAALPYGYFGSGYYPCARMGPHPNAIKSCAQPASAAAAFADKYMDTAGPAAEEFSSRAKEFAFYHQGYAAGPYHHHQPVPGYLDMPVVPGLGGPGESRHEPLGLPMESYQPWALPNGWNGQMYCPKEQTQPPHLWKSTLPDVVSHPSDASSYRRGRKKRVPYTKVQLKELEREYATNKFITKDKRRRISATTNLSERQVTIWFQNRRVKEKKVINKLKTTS

SMILES	composite z-score [1]	composite z-score [2]	z-score [3]	z-score [4]	z-score [5]	z-score [6]
Cc1ccc(C2C3C(=O)CC4C(=O)N(c5ccccc5)C(=O)C4C3CN2S(=O)(=O)c2ccc(C)cc2)cc1 (stereo not given)	0.053 (inactive)	0.785	0.395	-3.61 (inactive)	0.951 (inactive)	1 (inactive)
C=CCN1Cc2ccccc2[C@@H]2OC(c3ccc(OCCCO)cc3)=N[C@]2(CCS(=O)(=O)c2ccccc2)C1=O	0.3 (inactive)	0.799	-2.3	-2.43 (inactive)	-0.386 (inactive)	-0.386 (inactive)
COC(=O)c1c(CC[C@@H](CO)NC(=O)N[C@@H](Cc2ccccc2)Cn2cc(-c3ccccn3)nn2)oc(C(=O)N2CCOCC2)c1C(=O)OC	0.53 (inactive)	0.0134	-0.671	-2.7 (inactive)	0.101 (inactive)	0.0064 (inactive)
COc1cc2c(cc1OC)CN(C(=O)[C@H]1[C@@H]3C(=O)O[C@@H](c4ccccc4)[C@@H](c4ccccc4)N3[C@@H](c3ccccc3OCCO)[C@]13C(=O)Nc1ccc(C#CCCO)cc13)CC2	0.138 (inactive)	0.438	-2.16	1.23 (inactive)	0.211 (inactive)	0.0914 (inactive)
Cc1ccc(S[C@]2(C(=O)NCC(C)C)CC(=O)N(Cc3cc(C(F)(F)F)cc(C(F)(F)F)c3)[C@@H]2c2ccc(CO)cc2)cc1	-0.0537 (inactive)	0.0501	-0.309	-2.19 (inactive)	-0.0406 (inactive)	-0.284 (inactive)
CC(C)CNC(=O)[C@@]1(Cc2ccccc2I)c2ccccc2C(=O)N(Cc2ccccc2C(F)(F)F)[C@H]1c1ccc(CO)cc1	1.43 (inactive)	0.875	-0.538	-1.78 (inactive)	0.172 (inactive)	0.345 (inactive)
CC(=O)NCCCC[C@@H]1NC(=O)[C@H]2C[C@@H](C(=O)NCCCCCNC(=O)CS)[C@@H](c3ccc(O)cc3)N2C1=O	0.184 (inactive)	0.805	0.147	-3.02 (inactive)	0.0401 (inactive)	0.176 (inactive)
CN(C)CCCCCCNC(=O)[C@@H]1C[C@@H]2C(=O)N[C@@H](CCCC[N+](C)(C)C)C(=O)N2[C@@H]1c1ccc(O)cc1	0.759 (inactive)	0.146	1.99	-1.64 (inactive)	0.702 (inactive)	0.0464 (inactive)
[N-]=[N+]=Nc1ccccc1C[C@]1(C(=O)NCc2ccccc2)N=C(c2ccc(OCCCO)cc2)O[C@H]1c1ccccc1N=[N+]=[N-]	-0.12 (inactive)	0.681	-2.32	0.69 (inactive)	-0.231 (inactive)	-0.741 (inactive)
CC(C)CCC[C@@H](C)[C@H]1CC[C@@]2(C)C3=C(CC[C@]12C)[C@@]1(C)CC[C@H](OC(=O)c2ccc(C(F)(F)F)nc2)C(C)(C)C1CC3 (stereo not given in full)	0.106 (inactive)	-0.176	-0.145	-1.23 (inactive)	-0.887 (inactive)	-0.365 (inactive)
COCCOC(=O)N1C(=O)[C@@]2(c3cc(C#Cc4ccc(OC)cc4)ccc31)[C@H](c1ccc(O)cc1)N1[C@H](c3ccccc3)[C@H](c3ccccc3)OC(=O)[C@H]1[C@@H]2C(=O)Nc1nc2ccccc2s1	0.691 (inactive)	0.641	-0.0098	-0.183 (inactive)	-0.233 (inactive)	-0.215 (inactive)
O=C1OCC=C[C@H]2OC34C=CCN(Cn5nnc6ccccc65)C(=O)[C@H]3N(CCCCCO)C(=O)[C@@H]4[C@@H]12 (stereo not given in full)	0.537 (inactive)	0.193	-0.133	-3.27 (inactive)	-0.288 (inactive)	-0.398 (inactive)
CCCCC(O)C1C=CC2C(=O)N(C)C(=O)C2N1N1CCCCC1 (stereo not given)	0.0433 (inactive)	0.941	-0.133	-6.77 (inactive)	0.492 (inactive)	0.154 (inactive)
CC1CC/C=C\[C@H]2OC34C=CCN(Cn5nnc6ccccc65)C(=O)[C@H]3N(CCCCCO)C(=O)[C@@H]4C2C(=O)O1 (stereo not given in full)	-0.369 (inactive)	-0.745	-0.585	-3.77 (inactive)	-0.749 (inactive)	-0.2 (inactive)
CCCCC(=C=CC[C@@H](O)c1cccc(OCCO)c1)C[C@@H](O)c1ccccn1	1.26 (inactive)	0.75	-0.12	-5.42 (inactive)	-0.0346 (inactive)	0.159 (inactive)
C=CC[C@]1(C(N)=O)N=C(c2ccc(OCCCO)cc2)O[C@H]1c1ccccc1	0.672 (inactive)	0.787	-1.09	-6.17 (inactive)	0.344 (inactive)	0.327 (inactive)
C=C(/C(=C/C[C@H](OC(=O)c1ccncc1)c1ccc(OCCO)cc1)c1cc(C(=O)OC)ccc1OC)C(C)C	0.249 (inactive)	0.505	-2.87	-3.23 (inactive)	-0.962 (inactive)	-0.621 (inactive)
COCC(=C=CC[C@H](O)c1cccc(OCCO)c1)C[C@H](O)c1cc(Cl)cc(Cl)c1O	0.378 (inactive)	0.825	-0.366	-4.71 (inactive)	0.144 (inactive)	0.532 (inactive)
Cc1ccc(S[C@]2(C(=O)O)CC(=O)N(Cc3ccccc3C(F)(F)F)[C@@H]2c2ccc(CO)cc2I)cc1	0.397 (inactive)	0.773	0.182	-2.74 (inactive)	-0.157 (inactive)	0.408 (inactive)
COC(=O)[C@@]1(Cc2ccc(F)cc2)[C@H]2c3cc(C(=O)N(C)C)n(Cc4ccc(C)o4)c3C[C@H]2CN1C(=O)c1ccccc1	1.66 (inactive)	0.665	-1.44	-2.94 (inactive)	0.262 (inactive)	-0.0286 (inactive)
COCCCNC(=O)[C@@]1(Sc2ccc(C)cc2)CC(=O)N(Cc2ccccc2Cl)[C@@H]1c1ccc(CO)cc1	0.906 (inactive)	0.887	-1.63	-2.28 (inactive)	-0.63 (inactive)	-1.1 (inactive)
COC(=O)[C@H](Cc1ccccc1)N[C@H](/C=C/C1CC1)[C@@H](O)Cc1ccccc1	-0.126 (inactive)	0.34	-0.873	-5.24 (inactive)	-0.748 (inactive)	-0.39 (inactive)
COCCCNC(=O)[C@@]1(Cc2ccccc2)N=C(c2ccc(OCCCO)cc2)O[C@H]1c1ccccc1CN=[N+]=[N-]	0.596 (inactive)	0.801	-2.62	-3.07 (inactive)	0.0048 (inactive)	-0.194 (inactive)
Cc1ccc(S(=O)(=O)N2C[C@@H](C(=O)O)[C@H](Sc3ccccc3)C[C@H]2c2ccccc2)cc1	0.117 (inactive)	0.779	-0.0652	-7 (inactive)	0.442 (inactive)	0.283 (inactive)
O=C1NC(=O)C2C1C=CC(C(O)c1ccc(I)cc1)N2Nc1ccc(Cl)cc1Cl (stereo not given)	0.9 (inactive)	0.284	0.692	-3.94 (inactive)	0.0215 (inactive)	0.33 (inactive)
